Laboratory results from the supplement of paper PMC11732987, “Enantioselective OTUD7B fragment discovery through chemoproteomics screening and high-throughput optimisation” (Communications Chemistry, 2025).

Key:
Assay in all cases: log2 ratio of Biotin-Ahx-Ub-VS probe labelling (fragment/DMSO); higher = less target engagement (more negative = stronger competition), active = hit call of the paper (q ≤ 0.05, log2 ratio ≤ -1)
Settings in all cases: compound concentration: 200 uM; treatment time: 3 h
ALG13 = target: T1, ALG13 (UniProt Q9NP73)
T1 sequence (whole entry): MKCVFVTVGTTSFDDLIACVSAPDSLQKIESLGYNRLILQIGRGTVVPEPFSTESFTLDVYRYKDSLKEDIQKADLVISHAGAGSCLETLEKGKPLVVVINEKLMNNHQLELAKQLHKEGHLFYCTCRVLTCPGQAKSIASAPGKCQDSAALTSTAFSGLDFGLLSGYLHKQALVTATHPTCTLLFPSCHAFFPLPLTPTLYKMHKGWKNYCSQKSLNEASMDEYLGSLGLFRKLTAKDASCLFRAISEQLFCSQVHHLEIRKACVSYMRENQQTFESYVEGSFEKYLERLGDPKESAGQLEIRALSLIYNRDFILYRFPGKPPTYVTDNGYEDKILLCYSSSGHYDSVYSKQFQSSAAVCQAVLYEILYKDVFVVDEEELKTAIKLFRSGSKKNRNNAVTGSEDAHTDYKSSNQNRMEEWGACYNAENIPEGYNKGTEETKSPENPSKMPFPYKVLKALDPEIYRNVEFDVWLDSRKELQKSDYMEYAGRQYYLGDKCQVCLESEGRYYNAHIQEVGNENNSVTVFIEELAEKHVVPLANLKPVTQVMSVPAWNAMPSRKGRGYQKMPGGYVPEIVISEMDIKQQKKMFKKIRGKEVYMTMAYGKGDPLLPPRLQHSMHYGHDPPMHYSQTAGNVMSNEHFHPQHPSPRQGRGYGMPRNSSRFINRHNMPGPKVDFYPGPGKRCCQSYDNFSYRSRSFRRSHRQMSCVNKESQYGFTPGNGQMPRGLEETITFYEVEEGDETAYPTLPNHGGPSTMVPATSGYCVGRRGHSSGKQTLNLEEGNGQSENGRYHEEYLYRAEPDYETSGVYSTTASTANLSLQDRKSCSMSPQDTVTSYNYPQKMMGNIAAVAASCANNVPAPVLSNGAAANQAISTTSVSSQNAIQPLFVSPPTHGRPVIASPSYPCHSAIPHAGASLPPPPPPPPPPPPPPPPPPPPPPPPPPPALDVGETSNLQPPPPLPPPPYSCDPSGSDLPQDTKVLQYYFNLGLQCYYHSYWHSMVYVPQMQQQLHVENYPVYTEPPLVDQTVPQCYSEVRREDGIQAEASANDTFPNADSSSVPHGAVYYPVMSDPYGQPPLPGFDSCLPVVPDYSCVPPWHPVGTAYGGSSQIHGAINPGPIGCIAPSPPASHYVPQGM
Method in brief: (§1)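 In triplicate, 495 µg of HEK293T lysate per sample was incubated with fragment at 200 µM or vehicle for 3 h. Biotin-Ahx-Ub-VS was then added to 0.5 µM final for 1 h, and labelled DUBs were captured with NeutrAvidin, digested with LysC and trypsin, and measured by diaPASEF LC-MS/MS. Data are average log2 fragment/vehicle ratios by unpaired t-test from global-median-normalised Spectronaut label-free quantities, restricted to proteins with ≥2 unique peptides.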

ATXN3 = ATXN3 (UniProt P54252)
Chain of ATXN3 (P54252 whole entry): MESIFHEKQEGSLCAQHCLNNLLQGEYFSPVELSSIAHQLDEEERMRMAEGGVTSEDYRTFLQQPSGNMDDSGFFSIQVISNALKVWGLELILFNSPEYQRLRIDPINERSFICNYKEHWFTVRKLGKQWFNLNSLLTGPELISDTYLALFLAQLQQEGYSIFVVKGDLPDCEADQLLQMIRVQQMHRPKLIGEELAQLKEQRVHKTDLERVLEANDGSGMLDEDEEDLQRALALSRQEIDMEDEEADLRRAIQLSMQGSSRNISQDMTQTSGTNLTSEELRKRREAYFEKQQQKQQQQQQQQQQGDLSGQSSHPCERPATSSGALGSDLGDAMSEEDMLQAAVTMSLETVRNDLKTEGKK
Method in brief: as §1

BAP1 = target: T2, BAP1 (UniProt Q92560)
T2 sequence (whole entry): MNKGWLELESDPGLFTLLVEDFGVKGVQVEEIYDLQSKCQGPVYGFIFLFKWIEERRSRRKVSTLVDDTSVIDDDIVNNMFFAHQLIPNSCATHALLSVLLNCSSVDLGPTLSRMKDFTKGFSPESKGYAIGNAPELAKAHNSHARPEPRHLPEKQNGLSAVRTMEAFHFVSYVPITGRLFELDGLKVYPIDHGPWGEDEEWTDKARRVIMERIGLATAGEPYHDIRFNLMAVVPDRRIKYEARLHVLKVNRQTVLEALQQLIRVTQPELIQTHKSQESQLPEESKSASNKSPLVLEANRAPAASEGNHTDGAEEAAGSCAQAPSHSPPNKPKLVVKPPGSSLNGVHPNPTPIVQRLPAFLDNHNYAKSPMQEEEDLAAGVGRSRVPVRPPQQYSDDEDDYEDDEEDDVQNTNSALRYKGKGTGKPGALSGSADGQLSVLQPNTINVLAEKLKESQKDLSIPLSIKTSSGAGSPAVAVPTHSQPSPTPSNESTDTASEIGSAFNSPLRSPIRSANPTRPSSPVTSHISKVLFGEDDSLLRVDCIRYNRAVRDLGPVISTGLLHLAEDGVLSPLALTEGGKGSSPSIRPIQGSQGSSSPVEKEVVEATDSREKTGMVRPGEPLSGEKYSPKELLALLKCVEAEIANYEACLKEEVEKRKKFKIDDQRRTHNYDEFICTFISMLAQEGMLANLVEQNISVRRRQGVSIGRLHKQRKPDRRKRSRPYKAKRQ
Method in brief: as §1

EIF3F = EIF3F (UniProt O00303)
Chain of EIF3F (O00303 whole entry): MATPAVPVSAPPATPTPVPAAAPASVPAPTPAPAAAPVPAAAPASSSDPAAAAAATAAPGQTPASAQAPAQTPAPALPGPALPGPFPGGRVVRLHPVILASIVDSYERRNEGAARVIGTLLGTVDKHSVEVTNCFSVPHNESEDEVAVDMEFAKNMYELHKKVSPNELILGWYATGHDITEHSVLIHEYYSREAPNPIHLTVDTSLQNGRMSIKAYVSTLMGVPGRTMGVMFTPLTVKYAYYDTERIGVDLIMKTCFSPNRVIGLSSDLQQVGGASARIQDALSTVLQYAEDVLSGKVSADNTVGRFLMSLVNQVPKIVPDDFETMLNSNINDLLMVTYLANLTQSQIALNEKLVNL
Method in brief: as §1

EIF3H = EIF3H (UniProt O15372)
Chain of EIF3H (O15372 whole entry): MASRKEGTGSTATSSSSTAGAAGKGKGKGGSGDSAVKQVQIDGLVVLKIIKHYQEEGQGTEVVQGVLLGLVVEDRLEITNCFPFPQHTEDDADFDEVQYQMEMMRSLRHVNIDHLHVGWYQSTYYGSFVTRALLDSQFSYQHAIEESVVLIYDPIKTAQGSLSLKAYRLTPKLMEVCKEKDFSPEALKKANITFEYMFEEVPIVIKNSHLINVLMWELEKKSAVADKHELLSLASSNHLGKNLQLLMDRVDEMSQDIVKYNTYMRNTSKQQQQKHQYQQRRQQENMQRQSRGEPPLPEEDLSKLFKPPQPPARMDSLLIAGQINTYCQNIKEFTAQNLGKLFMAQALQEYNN
Method in brief: as §1

FAM105A = target: T3, FAM105A (UniProt Q9NUU6)
T3 sequence (whole entry): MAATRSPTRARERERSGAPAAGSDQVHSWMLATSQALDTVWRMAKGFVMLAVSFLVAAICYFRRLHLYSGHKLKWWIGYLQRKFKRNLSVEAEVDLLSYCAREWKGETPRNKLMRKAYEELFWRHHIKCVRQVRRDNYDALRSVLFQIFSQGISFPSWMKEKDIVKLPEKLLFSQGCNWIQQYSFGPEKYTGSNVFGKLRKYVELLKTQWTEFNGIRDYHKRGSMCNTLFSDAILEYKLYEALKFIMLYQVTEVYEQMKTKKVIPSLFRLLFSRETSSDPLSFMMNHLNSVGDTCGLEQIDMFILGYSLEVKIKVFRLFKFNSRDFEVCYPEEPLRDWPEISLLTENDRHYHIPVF
Method in brief: as §1

OTUB1 = OTUB1 (UniProt Q96FW1)
Chain of OTUB1 (Q96FW1 whole entry): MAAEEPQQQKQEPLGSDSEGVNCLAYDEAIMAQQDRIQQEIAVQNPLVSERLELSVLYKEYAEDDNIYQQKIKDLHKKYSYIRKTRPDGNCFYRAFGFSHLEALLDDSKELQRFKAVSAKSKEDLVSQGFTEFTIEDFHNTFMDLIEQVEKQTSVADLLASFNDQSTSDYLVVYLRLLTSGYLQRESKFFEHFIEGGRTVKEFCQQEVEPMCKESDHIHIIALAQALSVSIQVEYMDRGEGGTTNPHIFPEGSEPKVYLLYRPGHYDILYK
Method in brief: as §1

OTUD4 = target: T4, OTUD4 (UniProt Q01804)
T4 sequence (whole entry): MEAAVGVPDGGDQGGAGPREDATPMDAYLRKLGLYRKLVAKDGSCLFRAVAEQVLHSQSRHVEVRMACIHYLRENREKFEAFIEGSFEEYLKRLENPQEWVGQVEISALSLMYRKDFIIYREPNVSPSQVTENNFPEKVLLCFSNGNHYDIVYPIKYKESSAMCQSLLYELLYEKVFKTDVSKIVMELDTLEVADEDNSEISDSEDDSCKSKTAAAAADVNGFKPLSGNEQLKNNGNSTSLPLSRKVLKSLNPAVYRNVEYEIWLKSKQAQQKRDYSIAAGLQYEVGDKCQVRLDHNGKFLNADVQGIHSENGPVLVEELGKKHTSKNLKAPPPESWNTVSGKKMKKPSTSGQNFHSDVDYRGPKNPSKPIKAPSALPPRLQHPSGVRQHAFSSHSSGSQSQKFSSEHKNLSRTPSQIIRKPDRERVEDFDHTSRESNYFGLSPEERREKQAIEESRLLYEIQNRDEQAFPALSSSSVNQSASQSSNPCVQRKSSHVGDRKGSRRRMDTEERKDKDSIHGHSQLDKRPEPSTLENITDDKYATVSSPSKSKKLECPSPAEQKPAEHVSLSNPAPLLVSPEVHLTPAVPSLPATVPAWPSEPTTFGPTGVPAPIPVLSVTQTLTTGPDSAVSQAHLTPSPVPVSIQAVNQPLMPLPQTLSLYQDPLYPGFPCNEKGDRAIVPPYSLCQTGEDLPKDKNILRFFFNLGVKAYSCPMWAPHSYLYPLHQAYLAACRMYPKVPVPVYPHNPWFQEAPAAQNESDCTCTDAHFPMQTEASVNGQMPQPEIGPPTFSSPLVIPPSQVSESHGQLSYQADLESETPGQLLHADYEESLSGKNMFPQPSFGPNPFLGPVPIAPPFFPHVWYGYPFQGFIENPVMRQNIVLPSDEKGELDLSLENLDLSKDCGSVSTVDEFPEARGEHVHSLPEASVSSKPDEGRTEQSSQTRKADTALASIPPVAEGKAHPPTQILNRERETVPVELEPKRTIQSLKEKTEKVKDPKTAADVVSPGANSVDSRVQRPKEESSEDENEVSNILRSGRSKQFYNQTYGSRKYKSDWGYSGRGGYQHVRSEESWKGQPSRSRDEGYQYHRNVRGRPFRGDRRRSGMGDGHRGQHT
Method in brief: as §1

OTUD5 = target: T5, OTUD5 (UniProt Q96G74)
T5 sequence (whole entry): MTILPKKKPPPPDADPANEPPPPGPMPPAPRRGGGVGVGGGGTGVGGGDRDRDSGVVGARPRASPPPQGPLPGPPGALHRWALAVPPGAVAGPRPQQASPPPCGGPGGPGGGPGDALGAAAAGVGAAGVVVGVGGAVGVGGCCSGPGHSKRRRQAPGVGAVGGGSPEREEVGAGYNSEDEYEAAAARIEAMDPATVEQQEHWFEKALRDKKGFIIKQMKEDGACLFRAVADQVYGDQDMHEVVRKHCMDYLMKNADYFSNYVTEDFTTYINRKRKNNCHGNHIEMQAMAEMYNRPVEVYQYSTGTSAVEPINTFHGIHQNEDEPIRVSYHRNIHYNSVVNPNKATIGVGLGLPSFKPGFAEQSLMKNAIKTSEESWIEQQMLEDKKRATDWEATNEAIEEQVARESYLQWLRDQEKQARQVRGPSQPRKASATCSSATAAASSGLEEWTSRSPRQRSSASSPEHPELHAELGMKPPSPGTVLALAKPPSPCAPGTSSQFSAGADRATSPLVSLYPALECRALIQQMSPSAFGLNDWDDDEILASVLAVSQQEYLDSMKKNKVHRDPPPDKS
Method in brief: as §1

Measured: log2 ratio of Biotin-Ahx-Ub-VS probe labelling

Cl.Cn1nc2c(c1CNC(=O)CCl)CCCC2
active: BAP1 -2.53
inactive: ALG13 -0.455 | ATXN3 -0.903 | EIF3F -0.323 | EIF3H -0.0155 | FAM105A -0.099 | OTUB1 -0.175 | OTUD4 -0.319 | OTUD5 -0.329
